# NPC1 prom act – activates the NPC1 promoter | Potency, µM (highest dose often 9.22 µM), inactives show at the highest dose activation, actives largely listed as activators | hit rate 2.4% among 320,000 | Huh7 NPC1 promoter luciferase reporter, 24 h; note: % of control where 0% means no effect; nearly all actives have a fitted effect of over 60% in size
#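 Stably transfected Huh7 (NPC1 promoter→luciferase), 1500 cells/well in Opti-MEM + 10% FBS, 2 h settle, then compound 24 h at 37 °C. Luminescence after 10 min with Amplite reagent.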
# Rab9 promoter act – activators of Rab9 promoter. AID 485297. Potency, µM (top dose mostly 9.22 µM), without a hit: at the top dose activation, negative = inhibition, hits mostly activators. Huh7 Rab9 promoter-luciferase reporter, luminescence, 24 h. hit rate 2.8% among 320,000; note: % of control where 0% means no effect; nearly all actives have a fitted effect of over 60% in size
#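 Rab9 promoter-driven luciferase in stably transfected Huh7 cells; 1500 cells/well rested 2 h, exposed to compound in DMSO for 24 h at 37 °C, 5% CO2. Luminescence read 10 min after adding luciferase reagent at ambient temperature.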
# ELG1 genotox – inducers of genotoxicity in HEK293T ELG1-luciferase cells; HEK293T ELG1-luciferase reporter, luminescence, 16 h; Potency, µM (doses to about 46 µM), for inactives: at the highest dose activity change, positive = activation, usual class: activators; hit rate 1.3% among 330,000; AID 504466; note: % of control where 0% means no effect; nearly all actives have a fitted effect of over 60% in size
#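 After overnight (16 hr) compound treatment at 37 °C, ELG1-luciferase HEK293T cells were lysed with ONE-Glo; luminescence quantified 30 min later at room temperature.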
# FLuc modulator – inhibits or activates purified firefly luciferase, miR-21 counter-screen. purified FLuc, Km substrates, luminescence inhibition. hit rate 6.9% among 360,000. P08659. Potency, µM (series often up to 57.5 µM), without a hit: top-dose activity change, negative = inhibition, most hits filed as inhibitors. AID 588342;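 note: plate controls were vehicle for no effect and reference inhibitor for full effect; nearly all actives have a fitted effect of over 55% in size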
# Target sequence (P08659 whole entry, looked up): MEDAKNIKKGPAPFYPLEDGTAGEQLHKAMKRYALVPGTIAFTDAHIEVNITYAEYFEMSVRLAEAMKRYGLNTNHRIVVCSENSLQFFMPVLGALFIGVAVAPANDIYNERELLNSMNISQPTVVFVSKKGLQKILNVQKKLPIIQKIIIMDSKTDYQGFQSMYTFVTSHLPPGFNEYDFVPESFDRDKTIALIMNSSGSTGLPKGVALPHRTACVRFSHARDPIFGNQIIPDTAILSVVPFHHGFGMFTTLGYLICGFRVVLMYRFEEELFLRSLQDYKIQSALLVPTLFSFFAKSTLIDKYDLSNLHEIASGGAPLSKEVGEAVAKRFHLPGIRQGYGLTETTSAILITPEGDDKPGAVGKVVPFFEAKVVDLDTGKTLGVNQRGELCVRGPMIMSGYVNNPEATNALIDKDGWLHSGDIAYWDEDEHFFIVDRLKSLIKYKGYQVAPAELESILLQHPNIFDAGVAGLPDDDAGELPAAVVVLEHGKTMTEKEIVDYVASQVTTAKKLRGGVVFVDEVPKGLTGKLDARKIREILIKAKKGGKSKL
#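 Purified P. pyralis luciferase (10nM final) with 10uM D-luciferin and 10uM ATP (Km levels) in 50mM Tris acetate pH 7.5, 10mM Mg acetate, 0.01% Tween-20, 0.05% BSA; qHTS 6-point titration, ~60 µM downward; luminescence read.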
# SMN2 splice enh – enhancers of SMN2 splice variant expression; HEK293 SMN2-luciferase splicing reporter, luminescence, 30-36 h; Potency, µM (titrated, usually from 46.1 µM), without a hit: top-dose activity change, positive = activation, most hits filed as activators; hit rate 2.8% among 210,000; AID 1458; note: % of control where 0% means no effect; nearly all actives have a fitted effect of over 55% in size
#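 HEK293 cells carry an SMN2 […]–luciferase reporter in which exon 7 inclusion puts luciferase in frame. Cells were plated 10-12 h before compound addition, then incubated 30-36 h at 37C. ONE-Glo luminescence was read; sodium butyrate at 4.5 mM final served as control.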
# uPA generation – cell surface uPA generation inhibition. cell surface uPA generation assay, qHTS. hit rate 0.31% among 330,000. Potency, µM (series often up to 38.3 µM), without a hit: at the top dose activity change, negative = inhibition, usual class: inhibitors; active = well fitted inhibition curve with a large enough effect; inconclusive = small, poorly fitted or top-dose-only effect; inactive = no such curve, though single readings can be large or run the other way; tested in mouse RAW 264.7 cells; note: % is set by controls: 0 for no effect and ±100 for the full control effect; nearly all actives have a fitted effect of over 55% in size
# * = called active by the depositor; ? = inconclusive; · = no result shown. An excerpt weighted towards active compounds, which were near 7.3% of everything screened. Unless noted, calls come from the whole dose curve; as a rule, active = well fitted curve in the direction sought with a large enough effect; inconclusive = small, poorly fitted or top-dose-only effect, or another doubt; inactive = no such curve, though single readings can be large; an effect the other way counts as inactive or inconclusive. Potency is the fitted concentration of half-maximal effect.
SMILES,NPC1 prom act,Rab9 promoter act,ELG1 genotox,FLuc modulator,SMN2 splice enh,uPA generation
O=C(OCc1csc(-c2ccccc2)n1)c1ccc(O)cc1,17%,?,?,19µM*,21%,-15%
CCCOc1cccc(C2c3c(oc4cc(C)c(C)cc4c3=O)C(=O)N2CCCN2CCOCC2)c1 (configuration not stated),·,·,·,1%,30%,·
Nc1ccccc1Nc1cc(-c2ccccc2)nn1-c1cccc(Cl)c1,3%,-2%,1%,-14%,-7%,1%
Cc1ccc2oc(-c3cccc(NC(=O)c4cccc5c(Br)cccc45)c3)nc2c1,·,·,·,-17%,-3%,·
Cc1ccc2nc(-c3ccc(NC(=O)CN(c4ccccc4C)S(C)(=O)=O)cc3)sc2c1,?,3.2µM*,?,2.4µM*,11µM*,8%
COc1ccc(NC(=O)/C=C/c2ccc(Cl)cc2)cc1,2.1µM*,2.5µM*,·,·,11µM*,·
COc1ccc(C2CC(=O)N(C)c3ccccc3S2)cc1 (configuration not stated),0%,9%,18µM*,24µM*,17%,-14%
CC(C#Cc1ccc2c(c1)COc1c3ccccc3nn1-2)OC(C)(C)C (configuration not stated),?,?,12%,11µM*,·,1%
Cc1ccccc1C(=O)Nc1cccc(N)c1,10%,2%,2%,?,?,4%
Cc1cc(C)c2c(=O)n(CC(=O)Nc3cccc(F)c3)sc2n1,-3%,-2%,3%,9.5µM*,·,?
CC(C)(C)C(=O)c1sc(Nc2ccccc2)nc1N,2µM*,2µM*,1.3µM*,5.4µM*,11µM*,-3%
O=C(NC(=S)NNC(=O)c1ccccc1O)c1ccc([N+](=O)[O-])cc1,3%,-3%,-16%,3%,·,?
CCN(CC)c1nc(C)nc2c1cnn2CCc1ccccc1,?,?,12µM*,19µM*,22µM*,5%
COc1cccc(N2CCN(c3ncnc4onc(-c5ccc(Cl)cc5)c34)CC2)c1,·,·,·,-2%,·,·
COc1ccc(C(=O)NCCc2nnc3ccc(SCC(=O)Nc4ccccc4)nn23)cc1,1.6µM*,2.8µM*,?,3µM*,·,10%
O=C(Nc1ccc2c(c1)OCCO2)c1ccco1,2µM*,2.2µM*,3.7µM*,8.5µM*,10µM*,-25%
CC(=O)N1CCCc2cc(S(=O)(=O)N3CCN(c4ccccc4F)CC3)ccc21,·,·,·,2%,·,·
CCC(C)N(C(=O)COC(=O)CNC(=O)c1sc2ccccc2c1Cl)C1CCS(=O)(=O)C1 (configuration not stated),6%,-2%,11%,21µM*,·,-9%
O=C(Nc1ccc(F)cc1)c1ccc2nc[nH]c2c1,26%,18%,5%,?,?,-14%
CCN(CC)C(=O)c1ccc(N)cc1,-2%,4%,0%,-2%,2%,-17%
O=C(CCN1C(=O)/C(=C\c2ccccc2)SC1=S)N1CCCCC1,-21%,-21%,-7%,?,·,-1%
CN(C(=O)c1ccccc1)c1nc2ccccc2s1,0.28µM*,0.56µM*,?,0.85µM*,4.5µM*,-11%
Cc1cnc(NC(=O)Cc2ccccc2Cl)s1,-2%,3%,8%,4%,·,-15%
COC(=O)N[C@@H](/C=C/c1ccccc1)/C(C(=O)OC)=C(\C)NCc1ccccc1,·,·,·,·,5%,·
O=C(c1cc(COc2ccc(F)cc2Cl)on1)N1CC2C[C@@H]3CC1C[C@H](C2)C3,3.2µM*,2.5µM*,9.2µM*,6.7µM*,·,10%
SMILES,NPC1 prom act,Rab9 promoter act,ELG1 genotox,FLuc modulator,SMN2 splice enh,uPA generation
CCc1ccccc1NC(=O)COC(=O)c1cn(CC)c2nc(C)ccc2c1=O,·,·,·,-9%,3%,·
CC1=CN2C(=N)/C(=C/c3ccc([N+](=O)[O-])o3)C(=O)N=C2S1,-30%,-54%,-14%,13µM*,-39%,-5%
O=C1CN(C(=O)COc2ccccc2)C(c2ccc(F)cc2)c2cc(Br)ccc2N1 (configuration not stated),·,·,·,-5%,0%,·
CCCOc1cccc(-c2cc(C(=O)N/N=C/c3ccccn3)c3ccccc3n2)c1,-2%,-13%,?,3.8µM*,·,-12%
Cc1ccc(NC(=O)CSc2nc(-c3cccs3)cc(C(F)(F)F)n2)cc1C,·,·,·,-1%,-24%,·
C/C(N)=C(/C#N)C(=O)CSc1nnc(Nc2cccc(C)c2C)s1,?,?,15%,17µM*,?,-4%
COC(=O)c1cc(C)nc(Sc2ccccc2N)n1,-2%,8%,-4%,12µM*,·,3%
COC(=O)[C@@H]1CCCN1C(=O)CCc1nnc(CCc2c[nH]c3ccccc23)o1,12%,13%,8%,17µM*,·,1%
COCCCNC(=O)c1cc2cc3cc(OC)ccc3nc2o1,5%,9%,6%,?,·,3%
CC1Cc2ccccc2N1C(=O)COC(=O)/C=C/c1ccc(F)cc1 (configuration not stated),-7%,-1%,1%,4%,·,4%
CCOC(=O)N1CCc2c(sc3c2c(=O)n(Cc2ccccc2)c(=O)n3Cc2cccc(Cl)c2)C1,·,·,·,3%,-9%,·
O=c1[nH]c(Nc2ccccn2)cc2ccccc12,·,·,·,·,·,-19%
CCn1c2ccccc2c2c3ncc4cccn4c3ccc21,3.2µM*,?,12%,3µM*,·,-6%
O=C(Nc1cccnc1)c1ccc(-c2cc(Cl)ccc2Cl)o1,0%,4%,-8%,17µM*,-4%,-1%
CCc1ccc(CNC(=O)C2CCN(c3nn4cc(-c5ccc(OC)cc5)nc4s3)CC2)cc1,·,·,·,-1%,·,·
Oc1cccc(Nc2cc(-c3ccccc3)ncn2)c1,·,·,·,17µM*,·,·
O=C(N/N=C/c1cccc(OC(=O)c2ccco2)c1)c1ccc(F)cc1,0%,-4%,?,3.8µM*,7%,-4%
COC(=O)c1ccc(/C=N/NC(=O)c2cccc(F)c2)cc1,2µM*,3.2µM*,?,-66%,14µM*,·
Cc1ccc(C(=O)N/N=C\c2c(C)nn(-c3ccccc3)c2Cl)cn1,3%,-4%,6%,11µM*,?,-5%
CN(C)CCCN(C(=O)c1ccco1)c1nc(-c2ccc(Cl)cc2)cs1,6%,-8%,0%,-10%,·,?

# Bioassay records (PubChem BioAssay)
